# Measurements as given in PubChem BioAssay (Tox21).
# Several values for one entry are separate records, joined by “and”; a condition that tells them apart may be missing. Equal entries are not always repeated. Unmarked numbers belong to inactive results. Results filed as inconclusive are left out. A call without a number means that no potency is given here. Activity calls are given as the source filed them. Unless noted, calls follow the shape of the dose curve; as a rule, active = well fitted curve in the direction sought with a large enough effect in the repeat runs; inconclusive = weak or mixed curves; inactive = no such curve, though single readings can be large; an effect the other way counts as inactive or inconclusive.
# Legend:
# [1] = qHTS assay to identify small molecule antagonists of the estrogen receptor alpha (ER-alpha) signaling pathway using the BG1 cell line in the presence of 0.1 nM 17-beta-estradiol - cell viability counter screen (AID 1259241); also: nearly all actives have a fitted effect of over 40% in size
# Outline: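 The cell line endogenously expresses full-length ER-alpha and carries four EREs driving luciferase. Cells are cultured 5 days hormone-free, treated 22 hr with compounds and 0.1 nM estradiol, then viability is read by fluorescence.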
# [2] = qHTS assay to identify small molecule antagonists of the androgen receptor (AR) signaling pathway using the MDA cell line in the presence of 0.5 nM R1881 - cell viability counter screen (AID 1259242); also: nearly all actives have a fitted effect of over 45% in size
# Outline: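 Cytotoxicity toward MDA-kb2 cells is measured by CellTiter-Fluor live-cell protease fluorescence after 16 hr compound exposure at 37C in the presence of 0.5 nM R1881 stimulator.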
# [3] = molecular target: Estrogen receptor (Homo sapiens) (UniProt P03372); assay: qHTS assay to identify small molecule antagonists of the estrogen receptor alpha (ER-alpha) signaling pathway using the BG1 cell line in the presence of 0.1 nM 17-beta-estradiol (AID 1259244); also: nearly all actives have a fitted effect of over 50% in size
# Chain of Estrogen receptor (Homo sapiens) (P03372 whole entry, looked up): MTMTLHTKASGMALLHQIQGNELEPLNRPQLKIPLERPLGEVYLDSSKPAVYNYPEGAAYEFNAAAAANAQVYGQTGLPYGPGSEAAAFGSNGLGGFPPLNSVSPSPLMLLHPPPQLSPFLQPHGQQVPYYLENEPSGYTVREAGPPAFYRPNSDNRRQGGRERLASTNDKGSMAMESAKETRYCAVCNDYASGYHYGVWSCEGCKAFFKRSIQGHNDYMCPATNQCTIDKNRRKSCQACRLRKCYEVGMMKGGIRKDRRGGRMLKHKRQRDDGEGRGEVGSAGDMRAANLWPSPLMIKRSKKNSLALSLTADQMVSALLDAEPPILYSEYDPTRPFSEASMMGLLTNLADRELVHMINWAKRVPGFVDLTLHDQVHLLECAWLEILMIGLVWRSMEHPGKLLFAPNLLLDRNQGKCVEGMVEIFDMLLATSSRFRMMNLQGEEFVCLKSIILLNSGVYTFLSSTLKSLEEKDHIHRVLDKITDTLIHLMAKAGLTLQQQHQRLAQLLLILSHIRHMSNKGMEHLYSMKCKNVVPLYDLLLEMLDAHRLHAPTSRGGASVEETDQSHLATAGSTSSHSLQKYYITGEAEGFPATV
# Outline: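 After 5 days in hormone-depleted medium (charcoal-stripped serum, no phenol red), VM7Luc4E2 cells were seeded, incubated 24 h, then co-treated with compound and 0.1 nM (final) estradiol for 22 h before luminescence detection.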
# [4] = qHTS assay to identify small molecule phospholipidosis (PLD) inducers (AID 1259344; active = well fitted curve in the direction sought with a large enough effect; an effect the other way counts as inactive or inconclusive)
# Outline: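 Fluorescent phospholipid staining (LipidTOX Red) measured by automated microscopy in fixed HepG2 cells after 24 h treatment; nuclei counterstained with Hoechst 33342; amiodarone as reference inducer.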
# [5] = qHTS assay to identify small molecule HDAC inhibitors (AID 1259364); also: top concentration of the series differs between compounds; nearly all actives have a fitted effect of over 45% in size
# Outline: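 Homogeneous cell-based luminescent assay of endogenous class I/II HDAC activity; HCT-116 cells, 2 h compound exposure, 30 min HDAC-Glo development at RT.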
# [6] = qHTS assay to identify small molecule HDAC inhibitors - cell viability counter screen (AID 1259365); also: series mostly up to about 92 µM; nearly all actives have a fitted effect of over 50% in size
# Outline: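 Viability readout: CellTiter-Glo luminescence. Wild-type HCT-116 cells, 2hr compound treatment following overnight attachment at 37 C.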
# [7] = qHTS assay to identify small molecule antagonists of the sonic hedgehog signaling (Shh) pathway - cell viability counter screen (AID 1259367); also: nearly all actives have a fitted effect of over 55% in size; also: potency is read from the fitted curve at half-maximal effect
# Outline: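 Using CellTiter-Fluor, viability of Gli1-Luc reporter 3T3 cells is read by fluorescence in the wells used for the Shh luciferase assay. Treatment lasts 23 hr with conditioned medium, then reagent 1 hr at 37C.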
# [8] = qHTS assay to identify small molecule agonists of the sonic hedgehog signaling (Shh) pathway (AID 1259368; calls by dose curve;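 also: NIH/3T3-derived 3T3Gli1-Luc cells carrying a stable Gli1-driven firefly luciferase reporter; series mostly up to about 92 µM; nearly all actives have a fitted effect of over 15% in size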)
# Outline: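 Steps: seed 3T3 Gli1-Luc cells, incubate 4 hr at 37 C, pin-transfer compounds in DMSO alongside a positive control, incubate 24 hr, add luciferase detection reagent, wait 30 min at room temperature, read luminescence.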
# [9] = molecular target: Estrogen receptor beta (Homo sapiens) (UniProt Q92731); assay: qHTS assay to identify small molecule agonists of the estrogen receptor beta (ER-beta) signaling pathway (AID 1259377; active = well fitted activation curve with a large enough effect in the signal ratio in the repeat runs, not every such curve was filed as active; the % refers to the signal ratio)
# Chain of Estrogen receptor beta (Homo sapiens) (Q92731 whole entry, looked up): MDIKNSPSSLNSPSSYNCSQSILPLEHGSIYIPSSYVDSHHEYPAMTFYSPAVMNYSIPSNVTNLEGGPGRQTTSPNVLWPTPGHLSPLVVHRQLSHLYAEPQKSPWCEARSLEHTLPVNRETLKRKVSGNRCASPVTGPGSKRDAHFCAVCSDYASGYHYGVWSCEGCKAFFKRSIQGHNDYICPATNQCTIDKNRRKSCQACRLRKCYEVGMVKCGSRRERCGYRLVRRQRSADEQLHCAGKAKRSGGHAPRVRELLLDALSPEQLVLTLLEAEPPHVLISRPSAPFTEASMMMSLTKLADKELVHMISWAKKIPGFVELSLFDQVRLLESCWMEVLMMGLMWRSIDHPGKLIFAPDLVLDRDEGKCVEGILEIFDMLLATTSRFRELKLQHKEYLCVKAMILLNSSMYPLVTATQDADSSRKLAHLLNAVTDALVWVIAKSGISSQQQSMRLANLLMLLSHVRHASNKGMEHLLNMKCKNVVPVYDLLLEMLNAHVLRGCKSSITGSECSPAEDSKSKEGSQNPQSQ
# Outline: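 A UAS-controlled beta-lactamase reporter in ER-beta-UAS-bla HEK293T cells reports receptor activation. Compounds act for 16 hr at 37C in 2% charcoal-stripped serum, and a FRET substrate is read by fluorescence after 2 hours.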
# [10] = molecular target: Estrogen receptor beta (Homo sapiens) (UniProt Q92731); assay: qHTS assay to identify small molecule antagonists of the estrogen receptor beta (ER-beta) signaling pathway (AID 1259378; active = well fitted inhibition curve with a large enough effect in the signal ratio in the repeat runs, not every such curve was filed as active; the % refers to the signal ratio)
# Outline: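 Antagonist mode: compounds added to beta-lactamase reporter HEK293T ER-beta-UAS cells stimulated with E2 (1nM final), 16 hr at 37C. LiveBLAzer B/G FRET substrate, 2 hours room temperature, fluorescence read-out.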
# [11] = qHTS assay to identify small molecule agonists of the androgen receptor (AR) signaling pathway in the presence of an antagonist - cell viability counter screen (AID 1259379);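 also: MDA-kb2 human breast cancer cells carrying an MMTV luciferase reporter; series mostly up to about 92 µM; nearly all actives have a fitted effect of over 25% in size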
# Outline: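 Fluorescence from CellTiter-Fluor, added after 15 hr and read 1 hr later, gave cell viability. Cells were MDA-kb2 exposed to compounds (15 concentrations) in the presence of 3.0uM nilutamide at 37C, 0% CO2.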
# [12] = qHTS assay to identify small molecule agonists of the estrogen receptor beta (ER-beta) signaling pathway - cell viability counter screen (AID 1259380); also: nearly all actives have a fitted effect of over 30% in size; also: potency is read from the fitted curve at half-maximal effect
# Outline: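 Same-well viability counter screen. Cells: ER-beta-UAS-bla HEK293T, plated 6 hr before compound, in 2% charcoal-stripped FBS. Compound exposure 16 hr, 37C; viability by CellTiter-Glo luminescence after 30 min at room temperature.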
# [13] = qHTS assay to identify small molecule antagonists of the estrogen receptor beta (ER-beta) signaling pathway - cell viability counter screen (AID 1259382); also: nearly all actives have a fitted effect of over 55% in size; also: potency is read from the fitted curve at half-maximal effect
# Outline: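 Following a 6 hr plating period, HEK293T cells carrying a UAS-driven beta-lactamase reporter under ER-beta control received compounds and 1nM E2 (final). After 16 hr at 37C and 2 hr substrate loading, CellTiter-Glo luminescence indicated viability.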
# [14] = molecular target: Estrogen receptor (Homo sapiens) (UniProt P03372); assay: qHTS assay to identify small molecule agonists of the estrogen receptor alpha (ER-alpha) signaling pathway in the presence of an antagonist (AID 1259383; calls by dose curve; also: top concentration of the series differs between compounds; nearly all actives have a fitted effect of over 15% in size)
# Outline: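 Cells are hormone-deprived for 5 days (charcoal-stripped FBS, no phenol red), plated for 24hr, spiked with 10.0nM ICI-182,780, then dosed at 15 concentrations. After 22hr at 37C, ONE-Glo luminescence reports ERE-luciferase activity.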
# [15] = qHTS assay to identify small molecule agonists or antagonists of the thyroid stimulating hormone receptor (TSHR) signaling pathway - wild type cell line counter screen (AID 1259384; calls by dose curve)
# Outline: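 Counter screen in untransfected Hek293: compounds (15-point titration, triplicate) plus phosphodiesterase inhibitor Ro20-1724 added after 18 h plating; 30 min RT. Intracellular cAMP via competitive d2/cryptate immunoassay, 1 h incubation.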
# [16] = molecular target: Thyrotropin receptor (Homo sapiens) (UniProt P16473); assay: qHTS assay to identify small molecule antagonists of the thyroid stimulating hormone receptor (TSHR) signaling pathway (AID 1259385; calls by dose curve; also: nearly all actives have a fitted effect of over 20% in size)
# Chain of Thyrotropin receptor (Homo sapiens) (P16473 whole entry, looked up): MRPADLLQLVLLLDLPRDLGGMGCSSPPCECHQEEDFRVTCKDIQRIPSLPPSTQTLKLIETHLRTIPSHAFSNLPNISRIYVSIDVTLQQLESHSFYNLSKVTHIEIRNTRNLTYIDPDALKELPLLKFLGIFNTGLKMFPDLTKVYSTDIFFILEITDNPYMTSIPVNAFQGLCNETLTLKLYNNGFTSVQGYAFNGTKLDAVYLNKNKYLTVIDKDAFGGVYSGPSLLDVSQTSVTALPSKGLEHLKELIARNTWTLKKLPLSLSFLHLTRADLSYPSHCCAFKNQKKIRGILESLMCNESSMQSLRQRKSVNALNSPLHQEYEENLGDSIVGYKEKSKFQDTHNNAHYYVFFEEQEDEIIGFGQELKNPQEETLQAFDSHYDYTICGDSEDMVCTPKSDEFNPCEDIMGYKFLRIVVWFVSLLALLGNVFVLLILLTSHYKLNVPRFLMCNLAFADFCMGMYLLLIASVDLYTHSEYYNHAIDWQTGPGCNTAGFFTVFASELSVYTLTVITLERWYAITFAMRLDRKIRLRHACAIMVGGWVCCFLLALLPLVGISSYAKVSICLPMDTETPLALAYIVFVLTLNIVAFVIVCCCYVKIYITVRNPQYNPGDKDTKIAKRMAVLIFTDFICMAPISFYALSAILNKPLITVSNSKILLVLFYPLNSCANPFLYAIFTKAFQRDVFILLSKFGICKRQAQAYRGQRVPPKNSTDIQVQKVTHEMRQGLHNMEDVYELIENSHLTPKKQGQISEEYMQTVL
# Outline: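 Antagonist mode: compound-treated TSHR-expressing HEK293 cells were stimulated with 1.5 ng/mL TSH (final) in presence of Ro20-1724 for 30 min at RT. HTRF cAMP detection after 1 h; each compound tested at 15 concentrations, triplicate.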
# [17] = qHTS assay to identify small molecule agonists of the sonic hedgehog signaling (Shh) pathway - cell viability counter screen (AID 1259366); also: nearly all actives have a fitted effect of over 50% in size; also: potency is read from the fitted curve at half-maximal effect
# Outline: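 Viability measured fluorometrically (CellTiter-Fluor, 1hr, 37C) in 3T3 Gli1-Luc reporter cells after 23hr compound exposure within a 24hr incubation at 37C/5% CO2.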
# [18] = qHTS assay to identify small molecule antagonists of the sonic hedgehog signaling (Shh) pathway (AID 1259369; calls by dose curve; also: nearly all actives have a fitted effect of over 45% in size; also: potency is read from the fitted curve at half-maximal effect)
# Outline: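 Inhibition of Shh signalling is measured as reduced Gli1-response-element firefly luciferase output in an NIH/3T3-derived stable reporter clone stimulated with conditioned medium for 24hr.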
Structure (SMILES),Potency [1],Potency [2],Potency [3],Potency [4],Potency [5],outcome [6],Potency [7],outcome [8],Potency [9],Potency [10],Potency [11],Potency [12],Potency [13],Potency [14],Potency [15],Potency [16],Potency [17],Potency [18]
CCOC(=O)C1=C(C)NC(C)=C(C(=O)OC)C1c1cccc([N+](=O)[O-])c1 (stereo not given),inactive,inactive,inactive,inactive,inactive,inactive,inactive,inactive,inactive,inactive,inactive,inactive,inactive,inactive,inactive,inactive,,
N#CCc1cccc(C(F)(F)F)c1,inactive,inactive,inactive,,inactive,inactive,inactive,inactive,,,inactive,inactive,inactive,inactive,inactive,inactive,inactive,inactive
COC(=O)C(C)=O,inactive,inactive,inactive,,inactive,inactive,inactive,inactive,inactive,inactive,inactive,inactive,inactive,inactive,inactive,inactive,inactive,
Nc1ccc(C(=O)N2CC3CC(CN(Cc4ccccc4)C3)C2)cc1,inactive,inactive,inactive,,inactive,inactive,inactive,inactive,,inactive,inactive,,inactive,inactive,inactive,inactive,inactive,
CCCCCCCCCCCCCCCBr,inactive,inactive,inactive,,inactive,inactive,inactive,inactive,,,inactive,inactive,inactive,inactive,inactive,inactive,inactive,inactive
Cn1sccc1=O,inactive,inactive,inactive,,inactive,inactive,27.3 µM (active),,,,inactive,inactive,inactive,inactive,inactive,inactive,48.6 µM (active),12.2 µM (active) and 3.06 µM (active)
CC(C)(C)C1CCCCC1O (stereo not given),inactive,inactive,inactive,,inactive,inactive,inactive,inactive,,,,inactive,inactive,inactive,inactive,inactive,inactive,inactive
O=C1c2cccc(O)c2C(=O)c2c(O)cc(CO)cc21,inactive,inactive,inactive,,inactive,inactive,inactive,inactive,,,,,inactive,inactive,inactive,inactive,inactive,inactive
SC1CCCC1,inactive,inactive,inactive,,inactive,inactive,inactive,,inactive,inactive,inactive,inactive,inactive,inactive,inactive,inactive,inactive,
CC(=O)CC(=O)c1ccccc1,inactive,inactive,inactive,,inactive,inactive,inactive,inactive,,inactive,inactive,inactive,inactive,inactive,inactive,,inactive,
CC[C@H](C)[C@@H](C(=O)O)n1sc2ccccc2c1=O,inactive,inactive,inactive,,inactive,inactive,inactive,inactive,inactive,,inactive,54.5 µM (active),30.6 µM (active),inactive,inactive,inactive,inactive,
CCCCOC(=O)c1ccccc1C(=O)OCC(CC)CCCC (stereo not given),inactive,inactive,inactive,,inactive,inactive,inactive,inactive,,,inactive,inactive,inactive,inactive,,inactive,inactive,inactive
CC(C)(C)c1ccc(OCC2CO2)cc1 (stereo not given),inactive,inactive,inactive,,inactive,inactive,,inactive,inactive,inactive,inactive,,inactive,inactive,inactive,inactive,inactive,inactive
COc1ccc(OC)c(OC)c1,inactive,inactive,inactive,,inactive,inactive,inactive,,,inactive,inactive,inactive,inactive,inactive,inactive,inactive,inactive,inactive
